Data published in PubChem BioAssay (NCI).
About 83,000 compounds went through this panel and 20% of them were active in at least one assay; those are over-represented in the sample as a whole.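 Note: values are percent growth. 100 is the growth of untreated cells, values between 100 and 0 indicate rising inhibition; between -100 and 0 indicates cell death.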 A number with no mark means an inactive call.

System: HCC-2998 colon
Experiment: NCI-60 one-dose screen, 48 h (100 = growth as untreated, 0 = no growth, -100 = all killed)
Settings: 10 µM
Procedure: Growth inhibition of the HCC-2998 human tumor cell line is measured as a screen for anti-cancer activity. Cells are grown in 96 well plates and exposed to the test compound for 48 hours. Compounds are tested at a single concentration, which is 10^-5 M for most compounds. The reported endpoint is percent growth (GI% or GIPRCNT), where numbers from 0 - 100% represent growth inhibition, and numbers from -100% - 0 represent cell death. For example, a value of 40 represents 60% growth inhibition. A value of 0 means no net growth occurred over the course of the experiment. A value of -40 indicates 40% of cells at the beginning of the experiment died by the end of the experiment. A value of -100 means all cells are dead at the end of the experiment.
NCI-60 Human Tumor Cell Lines Screen was performed using the standard one-dose NCI protocol, which is described in more detail at https://dtp.cancer.gov/discovery_development/nci-60/default.htm.
Compounds with GIPRCNT values below 10 were considered active. Activity score was based on GIPRCNT using the following formula: […]
Score is 0 for GIPRCNT values of 100 or above, 50 for GIPRCNT values of 0, and 100 for GIPRCNT values of -100.

Row | SMILES | growth
1 | O=C(/C=C\c1ccc(O)cc1)c1ccccc1 | 112%
2 | N#Cc1ccc(NC(=O)Nc2cccc(C#N)c2)cc1 | 95.1%
3 | CC(C)CCOC(=O)c1ccccc1 | 110%
4 | CC(=O)OCC1OC(OC2=C(CC=C(C)C)C(=O)c3ccccc3C2=O)C(OC(C)=O)C(OC(C)=O)C1OC(C)=O (stereo not given) | 77.9%
5 | Oc1ccc(O)cc1 | 114%
6 | O=C(O)[C@@H]1[C@H]2C[C@H]3c4[nH]c5ccccc5c4CCN3C[C@@H]2CC[C@@H]1O | 135%
7 | O=C(O)CCC(=O)OC(C1CO1)C(OC(=O)CCC(=O)O)C1CO1 (stereo not given) | 108%
8 | O=C(CN1CCNCC1)N1CCOCC1 | 108%
9 | N#Cc1c(N)sc(=S)c2c1CCCC2 | 106%
10 | O=C(NCCNC(=O)c1ccc(Cl)cc1Cl)c1ccc(Cl)cc1Cl | 100%
11 | COC(=O)c1ccc(NC(=O)CCl)cc1 | 113%
12 | O=[N+]([O-])c1ccc(/C=C/C=C/c2ccccc2)c(Cl)c1 | 97.3%
13 | O=C(Cc1ccccc1)Cc1ccccc1 | 114%
14 | O=C(c1ccc(Cl)cc1)c1ccccc1Cl | 92.6%
15 | O=[N+]([O-])c1ccc(Cl)c(S(=O)(=O)O)c1 | 102%
16 | COc1cccc(O)c1O | 99.8%
17 | CC1(C)S(=O)(=O)OCCOS1(=O)=O | 113%
18 | O=c1cc(-c2ccccc2)[nH]c(=S)[nH]1 | 104%
19 | OCc1cccc2ccccc12 | 108%
20 | O=[N+]([O-])c1ccc(Sc2ccncn2)c([N+](=O)[O-])c1 | 90.5%

Row | SMILES | growth
21 | CCN(CC)c1ccc2nc3ccc(=[N+](CC)CC)cc-3oc2c1 | 40.3%
22 | COc1ccc(/C=C/c2cccc[n+]2C)cc1 | 83.6%
23 | CC(=O)c1ccc(C)c(N)c1 | 108%
24 | O=C(O)c1ccnc(Br)c1 | 107%
25 | O=C(O)/C=C/c1ccc2c(c1)CCC2 | 108%
26 | COC(=O)c1ccccc1Br | 106%
27 | C=CCNC(=O)c1ccc(OC)cc1 | 93.3%
28 | O=C(O)CCC(NC(=O)OCc1ccccc1)C(=O)O (stereo not given) | 99.7%
29 | Nc1ccc(C(=O)c2ccc(N)c(Br)c2)cc1Br | 14.1%
30 | CC1(C)Nc2cccc3c(N=Nc4ccc(N=Nc5ccccc5)c5ccccc45)ccc(c23)N1 | 93.2%
31 | Cc1cccc([N+](=O)[O-])c1Cl | 86.1%
32 | NC(=O)c1ccc(N=C(N)N=C(N)N)cc1 | 97.7%
33 | c1c(-c2cc(C3CC3)[nH]n2)n[nH]c1C1CC1 | 102%
34 | CC(=O)OCC1CCCO1 (stereo not given) | 84.8%
35 | CC(=O)OCC(=O)[C@@]1(O)CC[C@H]2[C@@H]3CC[C@@H]4C[C@H](O)CC[C@]4(C)[C@H]3C(=O)C[C@@]21C | 97.5%
36 | CCCCCCCCCCC(C)Br (stereo not given) | 91%
37 | OC1OC(COC(c2ccccc2)(c2ccccc2)c2ccccc2)C(O)C(O)C1O (stereo not given) | 110%
38 | C=CCOC(=O)C(=O)OCC=C | 107%
39 | Nc1nc2c(c(-c3nc(N)nc4c3CCc3ccccc3-4)n1)CCc1ccccc1-2 | 114%
40 | NC(N)=Nc1cc2ccccc2c2ccccc12 | 95.4%
